± gives the standard deviation of the averaged measurements.
The compounds below were run on Caenorhabditis elegans N2 infected with Nematocida parisii ERTm1 (assay: progeny production relative to DMSO uninfected control; higher = more progeny despite microsporidia infection (inhibition of infection with low host toxicity)). Details: infection time 6 days; 40 µM.
Method in brief: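 In 96-well plates holding K-medium, E. coli OP50 and 15,000 N. parisii spores/μL, 100 wild-type C. elegans L1 larvae per well were exposed to compound at 100 μM or 40 μM in 1% DMSO for 6 days with shaking at 21°C. Worms were then stained with Rose Bengal, scanned and counted with WorMachine, with three runs per compound and dose. Each value is progeny production as a percentage of the spore-free vehicle condition, averaged over replicates.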

| SMILES | progeny production [%] |
| --- | --- |
| Cc1cc(C)n(O)c(=O)c1 | 1.95 ± 0.44 |
| NC(=O)c1cnccn1 | 6.68 ± 7.5 |
| CC[C@@H](CO)NCCN[C@@H](CC)CO | 4.98 ± 2.4 |
| N#C/C(=C1/SC[C@H](c2ccc(Cl)cc2Cl)S1)n1ccnc1 | 3.11 ± 0.38 |
| C[C@H]1[C@@H](c2cccc(C(F)(F)F)c2)OC(=O)N1C(=O)NCc1cncc2ccccc12 | 2.28 ± 1.4 |
| CO[C@@]1(NC(=O)Cc2cccs2)C(=O)N2C(C(=O)O)=C(COC(N)=O)CS[C@@H]21 | 8.96 ± 2.4 |
| Fc1ccc2c(/C=C/c3cccnc3)c[nH]c2c1 | 3.47 ± 0.88 |
| CCCCC(CC)CNC(=N)NC(=N)NCCCCCCNC(=N)NC(=N)NCC(CC)CCCC (centres undefined) | 5.25 ± 0.29 |
| COc1ccc(C[C@@H](C)[C@@H](C)Cc2ccc(OC)c(OC)c2)cc1OC | 3.86 ± 0.4 |
| OCCC#Cc1nc(-c2ccc(F)cc2)c(-c2ccncc2)n1CCCc1ccccc1 | 5.08 ± 0.6 |
| CC(C)(C)OC(=O)NCc1ccc(C(=O)N[C@H]2CCOC2=O)cc1 | 5.57 ± 4.2 |
| Cc1ncc([N+](=O)[O-])n1CC(C)O (centres undefined) | 7.4 ± 3.9 |
| CC(=O)Nc1cc(NS(=O)(=O)c2ccc(Cl)cc2)cc2c(Cl)[nH]nc12 | 5.97 ± 4.1 |
| CCc1oc2ccccc2c1C(=O)c1ccc(O)cc1 | 11.4 ± 2.5 |
| COc1ccc(NS(=O)(=O)c2ccc(Cl)s2)cn1 | 4.12 ± 0.52 |
| CN(O)C(=O)c1cc2c(CN3CCC[C@H]3C(N)=O)cn(Cc3ccc(F)cc3)c2cn1 | 3.84 ± 1.6 |
| Cc1c(N)cccc1Cn1ccc(OCCc2cccs2)cc1=O | 7.99 ± 2.1 |
| O=[N+]([O-])c1ccc2c(CCc3c[nH]c4ccccc34)c[nH]c2c1 | 8.93 ± 1.7 |
| C=C(C)n1c(=O)n(Cc2ccccc2C)c2ccccc21 | 6.26 ± 0.83 |
